The values below come from the supplement of paper PMC10042075.

The structures appear in SMILES notation. Several values for one entry are separate records, joined by “and”; a condition that tells them apart may be missing. Equal entries are not always repeated. Structures can show the parent of a compound that is named as a salt. ± gives the standard deviation of the averaged measurements.

The subject of the assay is LASCPC-01. Kind of assay: cell viability relative to DMSO control (fraction); higher = less growth inhibition (more viable cells). Conditions: 2 µM; 72 h. As for the experimental part:
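High-throughput single-dose screen in the LASCPC-01 NEPC cell line in 384-well plates. Cells were treated with each compound at 2 µM for 72 h, and viability was read by CellTiter-Glo luminescence. Values are normalised to the DMSO control (compound/DMSO) from three replicates; only the 5-HT-related subset of the 7315-compound library is given.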
As to `COc1ccc(NC(=O)c2ccc(-c3ccc(-c4noc(C)n4)cc3C)cc2)cc1N1CCN(C)CC1`, the cell viability came out at 0.512. For `CN1CCC[C@@H]1Cc1c[nH]c2ccc(CCS(=O)(=O)c3ccccc3)cc12` [Eletriptan HBr] the value was 0.983; for `N[C@@H](Cc1c[nH]c2ccc(O)cc12)C(=O)O` [5-Hydroxy-L-tryptophan], 1.04. For `O=C(O[C@@H]1C[C@@H]2C[C@H]3C[C@H](C1)N2CC3=O)c1c[nH]c2ccccc12` [Dolasetron] the value was 1.15; for `CN(C)CCC=C1c2ccccc2CCc2ccccc21` [Amitriptyline HCl], 1.15; for `CN1C2CCCC1CC(NC(=O)c1nn(C)c3ccccc13)C2` (stereo not given) [Granisetron hydrochloride], 0.955. Then `CN1[C@@H]2CC[C@H]1CC(OC(=O)c1c[nH]c3ccccc13)C2` (stereo not given in full) [3-Tropanyl-indole-3-carboxylate hydrochloride], with 1.04; and `COCCCC/C(=N\OCCN)c1ccc(C(F)(F)F)cc1` [Fluvoxamine maleate], with 1.07 ± 0.028; and `O=C1CCc2ccc(OCCCCN3CCN(c4cccc(Cl)c4Cl)CC3)cc2N1` [Aripiprazole], with 1.05. `CN(C)CCCc1cc(C(=O)Nc2ccc(-c3ccncc3)cc2)ccc1O` returned a cell viability of 0.993. For `CNCC[C@H](Oc1cccc2ccccc12)c1cccs1` [Duloxetine HCl] the value was 1.13; for `N[C@@H]1CC[C@@H](c2ccc(Cl)c(Cl)c2)c2ccccc21` [Dasotraline hydrochloride], 1.13. For `CN1[C@@H]2CC[C@H]1C[C@@H](OC(=O)c1c[nH]c3ccccc13)C2` [Tropisetron] the value was 1.01; for `COc1ccccc1N1CCN(CCCCN2C(=O)c3ccccc3C2=O)CC1` [NAN-190 hydrobromide], 0.884.

On to `O=C1[C@@H]2[C@H]3CC[C@H](C3)[C@@H]2C(=O)N1C[C@@H]1CCCC[C@H]1CN1CCN(c2nsc3ccccc23)CC1` [Lurasidone hydrochloride], for which the cell viability is 0.876. For `COc1cccc(CCc2ccccc2OCC(CN(C)C)OC(=O)CCC(=O)O)c1` (stereo not given) [Sarpogrelate hydrochloride] the value was 1.09. As to `NC(N)=NC(N)=Nc1ccccc1` [1-Phenylbiguanide], the cell viability came out at 0.991. For `COc1ccccc1N1CCN(CCN2C(=O)CC3(CCCC3)CC2=O)CC1` [BMY 7378 dihydrochloride] the value was 1.07.

`Cn1ccc2cc3c(cc21)CCN3C(=O)Nc1cccnc1` gave a cell viability of 1.06. Then `CN(C)CC(c1ccc(O)cc1)C1(O)CCCCC1` (stereo not given) [Desvenlafaxine], with 1; and `COc1cc(N)c(Cl)cc1C(=O)NC1CCN(CCCOc2ccc(F)cc2)CC1OC` (stereo not given) [Cisapride], with 0.803; and `Cc1cc2c(cc1Cl)N(C(=O)Nc1ccc(Oc3cccnc3C)nc1)CC2`, with 0.0538.

In turn, `COc1cc(/C=C/C(=O)NCCn2c(C(F)(F)F)cc3ccccc32)cc(OC)c1OC` returned a cell viability of 0.968.

Molecule `COc1cc(/C=C/C(=O)O)ccc1O` [Sodium ferulic] yielded a cell viability of 0.909.

`Cc1ccc(Sc2ccccc2N2CCNCC2)c(C)c1` gave a cell viability of 1.01.

Take `O=c1[nH]c2ccccc2n1CCN1CCN(c2cccc(C(F)(F)F)c2)CC1` [Flibanserin]: the cell viability is 1.02. The molecule `O=C(c1ccc(F)cc1)C1CCN(CCn2c(=O)[nH]c3ccccc3c2=O)CC1` [Ketanserin] returned a cell viability of 0.968. Then `CN1CCN(C2=Nc3cc(Cl)ccc3Nc3ccccc32)CC1` [Clozapine], with 1.24; and `CC1(C)C(=O)N(CCN2CCC(C(=O)c3ccc(F)cc3)CC2)c2ccccc21`, with 0.991. As for `CC(C)COc1ccc(CNC(=O)N(Cc2ccc(F)cc2)C2CCN(C)CC2)cc1` [Pimavanserin tartrate], the cell viability was 0.514.

Turning to `C=CCc1ccccc1OCC(O)CNC(C)C` (stereo not given) [Alprenolol], the cell viability is 1.03.

Molecule `O=C1[C@H]2CCCC[C@H]2C(=O)N1CCCCN1CCN(c2nsc3ccccc23)CC1` [Perospirone] yielded a cell viability of 0.997. For `OC(CN1CCN(c2cccc(Cl)c2)CC1)C(c1ccccc1)c1ccccc1` (stereo not given) the value was 0.778; for `CC(C)COc1ccc(CNC(=O)N(Cc2ccc(F)cc2)C2CCN(C)CC2)cc1` [Pimavanserin], 0.72; for `CC1CCN(CC[C@H]2CCCN2S(=O)(=O)c2cccc(O)c2)CC1`, 0.707 and 0.855.

In the case of `CN(C)[C@@H](CCOc1cccc2ccccc12)c1ccccc1` [Dapoxetine HCl], the cell viability is 1.03. Molecule `CN[C@H]1CC[C@@H](c2ccc(Cl)c(Cl)c2)c2ccccc21` [Sertraline hydrochloride] registered a cell viability of 0.958.

Consider `CCCCN1CCC(CNC(=O)c2c3n(c4ccccc24)CCCO3)CC1` [Piboserod], for which the cell viability stood at 1.21. Then `Cc1cc2c(s1)Nc1ccccc1N=C2N1CCN(C)CC1` [Olanzapine], with 1.02 ± 0.042; and `N=C(N)NC(=N)Nc1ccccc1` [Phenylbiguanide], with 0.637.
